Assay [1] deals with human Peroxisome Proliferator-activated Receptor alpha (PPARa), PPARA (gene 5465) (UniProt Q07869). Description: ATG_PPARa_TRANS: Attagene TRANS-FACTORIAL HepG2 Assay for human Peroxisome Proliferator-activated Receptor alpha (PPARa) (AID 2283001).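 As to AC50: potency for gain of reporter signal over DMSO so agonist or activator.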 The procedure, abridged: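 Measures transcriptional activity of an exogenous chimeric PPARa-Gal4 protein in transiently transfected HepG2 cells after 24 h dosing. Reporter mRNA quantified via RT-PCR and capillary electrophoresis; DMSO served as negative control.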

Assay [2] addresses human Peroxisome Proliferator-activated Receptor delta (PPARd), PPARD (gene 5467) (UniProt Q03181). Nature of the assay: ATG_PPARd_TRANS: Attagene TRANS-FACTORIAL HepG2 Assay for human Peroxisome Proliferator-activated Receptor delta (PPARd) (AID 2283002). A digest of the protocol: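 HepG2 cells transiently transfected with GAL4-UAS multiplexed reporter units driven by exogenous chimeric NR-GAL4 proteins; 24 h compound exposure. Reporter mRNA measured by RT-PCR, 6-FAM primer extension, HpaI digestion and capillary electrophoresis; gain of signal fitted relative to DMSO.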

Assay [3] has as its target Retinoic acid receptor alpha (Homo sapiens) (UniProt P10276). Description: ATG_RARa_TRANS: Attagene TRANS-FACTORIAL HepG2 Assay for human Retinoic Acid Receptor alpha (RARa) (AID 2283005). A digest of the protocol: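 HepG2 transiently transfected with multiplex GAL4-UAS reporter units including a human RARa–GAL4 chimera; 24 h compound exposure. Reporter mRNA quantified by RT-PCR, 6-FAM labeling and capillary electrophoresis; gain of signal versus DMSO.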

For assay [4], the target named is Peroxisome proliferator-activated receptor gamma (Homo sapiens) (UniProt P37231). Description: ATG_PPARg_TRANS: Attagene TRANS-FACTORIAL HepG2 Assay for human Peroxisome Proliferator-activated Receptor-gamma (PPARg) (AID 2283007). A digest of the protocol:
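Liver-derived HepG2 cells expressing an exogenous NR-Gal4 chimera alongside GAL4-UAS reporter genes; 24 h exposure. Fluorescence of reporter RT-PCR products, separated by capillary electrophoresis, gives mRNA induction relative to DMSO.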

Assay [5] concerns the target Nuclear receptor subfamily 1 group I member 2 (Homo sapiens) (UniProt O75469). Nature of the assay: ATG_PXR_TRANS: Attagene TRANS-FACTORIAL HepG2 Assay for human Pregnane X Receptor (PXR) (AID 2283008). A digest of the protocol: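 Measures mRNA induction of a GAL4-UAS-driven reporter in human HepG2 cells transiently expressing PXR fused to Gal4, following 24 h treatment. DMSO served as negative control and baseline.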

The target of assay [6] is human Retinoic Acid Receptor gamma (RARg), RARG (gene 5916) (UniProt P13631). Description: ATG_RARg_TRANS: Attagene TRANS-FACTORIAL HepG2 Assay for human Retinoic Acid Receptor gamma (RARg) (AID 2283009). The procedure, abridged: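 HepG2, RARg-GAL4 TRANS system, 24 h exposure; reporter mRNA by RT-PCR + CE fluorescence; increase over DMSO.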
The target of assay [7] is human RAR-related Orphan Receptor gamma (RORg), RORC (gene 6097) (UniProt P51449). Nature of the assay: ATG_RORg_TRANS: Attagene TRANS-FACTORIAL HepG2 Assay for human RAR-related Orphan Receptor gamma (RORg) (AID 2283011). A digest of the protocol: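 Activity is scored as increase in GAL4-UAS reporter mRNA over DMSO, detected by fluorescent RT-PCR and capillary electrophoresis in HepG2 cells transiently expressing a RORg-Gal4 chimera, 24 h after dosing.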

The target in assay [8] is human Retinoid X Receptor beta (RXRb), RXRB (gene 6257) (UniProt P28702). Description: ATG_RXRb_TRANS: Attagene TRANS-FACTORIAL HepG2 Assay for human Retinoid X Receptor beta (RXRb) (AID 2283013). The procedure, abridged:
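Multiplexed TRANS reporter assay in HepG2; 24 h dosing; reporter mRNA by RT-PCR/CE fluorescence; gain-of-signal relative to DMSO.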

Assay [9] addresses human Thyroid Receptor alpha (THRa1), THRA (gene 7067) (UniProt P10827). Nature of the assay: ATG_THRa1_TRANS: Attagene TRANS-FACTORIAL HepG2 Assay for human Thyroid Receptor alpha (THRa1) (AID 2283014). A digest of the protocol: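 First, HepG2 cells receive multiple GAL4-UAS reporter units and the chimeric receptor. They are then dosed for 24 h, after which RNA is reverse-transcribed, amplified, labelled, HpaI-cut and sized by capillary electrophoresis; gain relative to DMSO is scored.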

The nature of assay [10]: BSK_4H_Eotaxin3: BioMAP Diversity Plus: 4H Assay for Eotaxin 3 Biomarker Activity (AID 2283000; active = hit-call score of the fitted dose curve at least 0.9, where 1 is the maximum; inactive = score below 0.9;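 as to outcome: CCL26 protein level quantified by ELISA in parallel with SRB cytotoxicity check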). As to conditions: primary human endothelial cells (HUVEC); actives raise or lower the signal. A digest of the protocol:
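Endothelial primary cells (human umbilical vein) exposed to compound for 24 h. ELISA detection of Eotaxin-3.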

Read-out in assay [11]: Intercellular Adhesion Molecule 1 (ICAM1), ICAM1 (gene 3383)
Description: BSK_3C_ICAM1: BioMAP Diversity Plus: 3C Assay for Intercellular Adhesion Molecule 1 (ICAM1) Biomarker Activity (AID 2283003; active = hit-call score of the fitted dose curve at least 0.9, where 1 is the maximum; inactive = score below 0.9). As to conditions: primary human endothelial cells (HUVEC); actives raise or lower the signal. The procedure, abridged:
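Human vascular endothelial primary cells, 3C conditions, 24 h treatment. ICAM-1 by ELISA.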

Assay [12] in a line: BSK_3C_Proliferation: Cell Proliferation Assessment in the BioMAP Diversity Plus: 3C Assay (AID 2283006; active = hit-call score of the fitted dose curve at least 0.9, where 1 is the maximum; inactive = score below 0.9;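 as to AC50: potency may reflect either rise or fall in cell number versus DMSO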). The following applies: primary human endothelial cells (HUVEC). The procedure, abridged:
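Proliferation of human vascular endothelial primary cells after 48 h dosing, quantified as SRB-stained protein at 560 nm relative to DMSO.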

Assay [13] concerns the target Retinoic acid receptor RXR-alpha (Homo sapiens) (UniProt P19793). Nature of the assay: ATG_RXRa_TRANS: Attagene TRANS-FACTORIAL HepG2 Assay for human Retinoid X Receptor alpha (RXRa) (AID 2283012). The procedure, abridged: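 Cells (HepG2) carried transiently transfected GAL4-responsive reporter units. Following a 24 h chemical incubation, reporter mRNA induction was read via RT-PCR fragment analysis; DMSO served as negative control and baseline.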

Read-out in assay [14]: E-selectin (Homo sapiens) (UniProt P16581)
Nature of the assay: BSK_3C_Eselectin: BioMAP Diversity Plus: 3C Assay for Eselectin Biomarker Activity (AID 2283015; active = hit-call score of the fitted dose curve at least 0.9, where 1 is the maximum; inactive = score below 0.9;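 as to outcome: cell surface E-selectin protein quantified by ELISA 24 h after dosing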). As to conditions: primary human endothelial cells (HUVEC); actives raise or lower the signal. A digest of the protocol: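 Human vascular endothelium from umbilical vein is exposed to test chemicals for 24 h. E-selectin levels are read by ELISA and compared with DMSO controls.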

Read-out in assay [15]: Interleukin-1 alpha (IL1a), IL1A (gene 3552)
Description: BSK_BE3C_IL1a: BioMAP Diversity Plus: BE3C Assay for Interleukin-1 alpha (IL1a) Biomarker Activity (AID 2283016; active = hit-call score of the fitted dose curve at least 0.9, where 1 is the maximum; inactive = score below 0.9). The following applies: primary human bronchial epithelial cells; actives raise or lower the signal. A digest of the protocol: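 Cultures of primary human bronchial epithelial cells receive test chemical. After 24 h, IL-1a is quantified by ELISA, while parallel wells are fixed in TCA and SRB-stained for total protein. Changes in either direction are fitted relative to DMSO.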

Read-out in assay [16]: Monocyte Chemoattractant Protein-1 (MCP1), CCL2 (gene 6347)
Description: BSK_3C_MCP1: BioMAP Diversity Plus: 3C Assay for Monocyte Chemoattractant Protein-1 (MCP1) Biomarker Activity (AID 2283017; active = hit-call score of the fitted dose curve at least 0.9, where 1 is the maximum; inactive = score below 0.9). As to conditions: primary human endothelial cells (HUVEC); actives raise or lower the signal. A digest of the protocol: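 Endothelial cells from human umbilical vein are dosed with chemical, cultured 24 h, then assayed for MCP-1 by ELISA; both increases and decreases are modelled against DMSO controls.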

Read-out in assay [17]: Monocyte Chemoattractant Protein-1 (MCP1), CCL2 (gene 6347)
Description: BSK_4H_MCP1: BioMAP Diversity Plus: 4H Assay for Monocyte Chemoattractant Protein-1 (MCP1) Biomarker Activity (AID 2283018; active = hit-call score of the fitted dose curve at least 0.9, where 1 is the maximum; inactive = score below 0.9). As to conditions: primary human endothelial cells (HUVEC); actives raise or lower the signal. A digest of the protocol:
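Readout: MCP-1 ELISA on compound-treated HUVEC, sampled 24 h post-dosing. Baseline and negative control DMSO; bidirectional fit. Overt toxicity checked alongside by sulforhodamine B protein staining at time of biomarker measurement.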

Read-out in assay [18]: Human Leukocyte Antigen - DR isotype (HLADR), HLA-DRA (gene 3122)
Description: BSK_3C_HLADR: BioMAP Diversity Plus: 3C Assay for Human Leukocyte Antigen - DR isotype (HLADR) Biomarker Activity (AID 2283019; active = hit-call score of the fitted dose curve at least 0.9, where 1 is the maximum; inactive = score below 0.9;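 as to outcome: ELISA of cell-surface HLA-DR on HUVEC 24 h after dosing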). As to conditions: primary human endothelial cells (HUVEC); actives raise or lower the signal. The procedure, abridged:
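Endothelial cells from human umbilical vein are treated with test chemical; after 24 h, HLA-DR levels are measured by ELISA. Data are fitted in both directions using DMSO as the baseline.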

Assay [19] concerns the target human RAR-related Orphan Receptor beta (RORb), RORB (gene 6096) (UniProt Q92753). Nature of the assay: ATG_RORb_TRANS: Attagene TRANS-FACTORIAL HepG2 Assay for human RAR-related Orphan Receptor beta (RORb) (AID 2283010). The procedure, abridged: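 In this TRANS-format test, human HepG2 cells express chimeric NR-Gal4 fusion proteins driving GAL4-UAS reporters. After 24 h dosing, reporter transcripts are measured by fluorescent RT-PCR/capillary electrophoresis, with DMSO as negative control.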

Assay [20] addresses human Retinoic Acid Receptor beta (RARb), RARB (gene 5915) (UniProt P10826). Nature of the assay: ATG_RARb_TRANS: Attagene TRANS-FACTORIAL HepG2 Assay for human Retinoic Acid Receptor beta (AID 2283004). A digest of the protocol:
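HepG2, transient MRTU transfection, NR–Gal4 chimera, 24 h treatment; RT-PCR plus CE fluorescence detection of reporter mRNA; gain of signal vs DMSO.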

Inconclusive results are not listed. Calls of active or inactive are those of the source. The calls were made as follows, unless noted: active = hit-call score of the fitted dose curve at least 0.9, where 1 is the maximum; inconclusive = response in the unintended direction; inactive = score below 0.9.

human Retinoic Acid Receptor gamma (RARg), RARG (gene 5916), sequence (P13631 whole entry, looked up, the tested form may be a part): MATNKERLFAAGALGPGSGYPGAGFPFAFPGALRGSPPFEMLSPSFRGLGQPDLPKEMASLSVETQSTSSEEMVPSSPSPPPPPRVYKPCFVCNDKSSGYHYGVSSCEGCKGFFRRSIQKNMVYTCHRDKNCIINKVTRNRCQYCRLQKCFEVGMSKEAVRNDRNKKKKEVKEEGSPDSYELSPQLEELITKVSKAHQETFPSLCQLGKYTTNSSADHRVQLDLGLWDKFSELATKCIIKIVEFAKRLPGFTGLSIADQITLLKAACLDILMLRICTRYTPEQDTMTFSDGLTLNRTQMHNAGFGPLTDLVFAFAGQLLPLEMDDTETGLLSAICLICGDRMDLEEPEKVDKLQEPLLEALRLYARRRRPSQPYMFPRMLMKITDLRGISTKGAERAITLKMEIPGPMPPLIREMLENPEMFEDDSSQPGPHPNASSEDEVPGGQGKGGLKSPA
Retinoic acid receptor alpha (Homo sapiens), sequence (P10276 whole entry, looked up, the tested form may be a part): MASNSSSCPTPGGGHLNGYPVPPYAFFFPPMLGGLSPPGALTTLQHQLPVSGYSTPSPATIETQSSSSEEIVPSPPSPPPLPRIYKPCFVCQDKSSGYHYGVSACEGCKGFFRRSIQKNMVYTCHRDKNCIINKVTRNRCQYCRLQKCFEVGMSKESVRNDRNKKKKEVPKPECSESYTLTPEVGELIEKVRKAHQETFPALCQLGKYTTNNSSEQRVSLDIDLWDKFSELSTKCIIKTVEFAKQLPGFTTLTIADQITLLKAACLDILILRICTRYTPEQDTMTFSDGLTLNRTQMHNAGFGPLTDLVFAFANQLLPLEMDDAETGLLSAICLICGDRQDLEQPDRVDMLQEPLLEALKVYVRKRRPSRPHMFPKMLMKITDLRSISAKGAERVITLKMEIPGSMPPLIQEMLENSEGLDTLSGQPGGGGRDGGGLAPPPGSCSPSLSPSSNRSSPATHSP
Nuclear receptor subfamily 1 group I member 2 (Homo sapiens), sequence (O75469 whole entry, looked up, the tested form may be a part): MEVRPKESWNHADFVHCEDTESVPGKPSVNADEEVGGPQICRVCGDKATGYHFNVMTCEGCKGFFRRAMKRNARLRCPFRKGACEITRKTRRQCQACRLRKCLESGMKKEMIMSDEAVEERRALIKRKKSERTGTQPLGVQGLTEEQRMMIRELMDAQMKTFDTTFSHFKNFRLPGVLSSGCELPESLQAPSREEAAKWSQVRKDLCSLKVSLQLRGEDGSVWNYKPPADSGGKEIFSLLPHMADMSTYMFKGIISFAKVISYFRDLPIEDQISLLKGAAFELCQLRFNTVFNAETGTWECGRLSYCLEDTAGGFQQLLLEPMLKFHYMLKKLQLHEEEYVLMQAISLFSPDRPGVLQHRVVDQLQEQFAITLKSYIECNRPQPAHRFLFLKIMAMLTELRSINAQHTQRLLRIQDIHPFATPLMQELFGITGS
human Retinoid X Receptor beta (RXRb), RXRB (gene 6257), sequence (P28702 whole entry, looked up): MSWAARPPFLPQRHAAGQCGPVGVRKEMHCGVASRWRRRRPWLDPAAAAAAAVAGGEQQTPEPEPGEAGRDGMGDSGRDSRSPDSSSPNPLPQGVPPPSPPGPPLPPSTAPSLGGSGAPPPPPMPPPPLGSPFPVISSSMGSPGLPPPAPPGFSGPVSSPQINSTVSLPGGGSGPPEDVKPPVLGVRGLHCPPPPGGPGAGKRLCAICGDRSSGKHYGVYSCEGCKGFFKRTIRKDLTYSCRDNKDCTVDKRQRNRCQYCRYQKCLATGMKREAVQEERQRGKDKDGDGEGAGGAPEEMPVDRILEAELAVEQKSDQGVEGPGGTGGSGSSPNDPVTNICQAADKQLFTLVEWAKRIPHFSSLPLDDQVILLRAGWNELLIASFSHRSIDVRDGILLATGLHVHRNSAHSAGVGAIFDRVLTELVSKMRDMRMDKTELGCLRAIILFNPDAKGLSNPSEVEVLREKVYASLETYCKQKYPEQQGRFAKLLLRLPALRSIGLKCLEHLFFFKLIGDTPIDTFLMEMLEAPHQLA
human Peroxisome Proliferator-activated Receptor delta (PPARd), PPARD (gene 5467), sequence (Q03181 whole entry, looked up, the tested form may be a part): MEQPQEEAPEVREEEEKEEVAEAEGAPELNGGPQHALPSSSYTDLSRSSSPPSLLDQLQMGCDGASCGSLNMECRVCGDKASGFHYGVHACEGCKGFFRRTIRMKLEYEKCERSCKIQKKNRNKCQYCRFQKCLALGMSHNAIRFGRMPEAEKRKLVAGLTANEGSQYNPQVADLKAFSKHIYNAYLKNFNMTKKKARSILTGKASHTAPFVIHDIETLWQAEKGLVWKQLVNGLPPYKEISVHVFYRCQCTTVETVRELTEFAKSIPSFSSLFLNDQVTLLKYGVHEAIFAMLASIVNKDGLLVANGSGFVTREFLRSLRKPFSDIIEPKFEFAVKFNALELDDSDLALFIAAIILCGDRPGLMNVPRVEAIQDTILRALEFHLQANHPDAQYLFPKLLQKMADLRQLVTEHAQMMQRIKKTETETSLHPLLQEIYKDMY
Retinoic acid receptor RXR-alpha (Homo sapiens), sequence (P19793 whole entry, looked up, the tested form may be a part): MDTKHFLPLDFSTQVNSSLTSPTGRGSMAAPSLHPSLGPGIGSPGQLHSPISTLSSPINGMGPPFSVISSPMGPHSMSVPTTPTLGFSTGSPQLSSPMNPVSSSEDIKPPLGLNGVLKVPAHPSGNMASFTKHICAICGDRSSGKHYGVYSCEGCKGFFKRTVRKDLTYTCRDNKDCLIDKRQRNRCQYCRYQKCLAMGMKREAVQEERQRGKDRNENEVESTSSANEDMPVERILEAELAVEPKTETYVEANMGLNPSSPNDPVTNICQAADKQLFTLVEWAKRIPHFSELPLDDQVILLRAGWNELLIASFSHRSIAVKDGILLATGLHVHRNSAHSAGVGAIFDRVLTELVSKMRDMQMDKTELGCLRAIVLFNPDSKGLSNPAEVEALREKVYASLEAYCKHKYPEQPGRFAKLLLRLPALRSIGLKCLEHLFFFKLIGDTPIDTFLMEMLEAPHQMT
human Peroxisome Proliferator-activated Receptor alpha (PPARa), PPARA (gene 5465), sequence (Q07869 whole entry, looked up, the tested form may be a part): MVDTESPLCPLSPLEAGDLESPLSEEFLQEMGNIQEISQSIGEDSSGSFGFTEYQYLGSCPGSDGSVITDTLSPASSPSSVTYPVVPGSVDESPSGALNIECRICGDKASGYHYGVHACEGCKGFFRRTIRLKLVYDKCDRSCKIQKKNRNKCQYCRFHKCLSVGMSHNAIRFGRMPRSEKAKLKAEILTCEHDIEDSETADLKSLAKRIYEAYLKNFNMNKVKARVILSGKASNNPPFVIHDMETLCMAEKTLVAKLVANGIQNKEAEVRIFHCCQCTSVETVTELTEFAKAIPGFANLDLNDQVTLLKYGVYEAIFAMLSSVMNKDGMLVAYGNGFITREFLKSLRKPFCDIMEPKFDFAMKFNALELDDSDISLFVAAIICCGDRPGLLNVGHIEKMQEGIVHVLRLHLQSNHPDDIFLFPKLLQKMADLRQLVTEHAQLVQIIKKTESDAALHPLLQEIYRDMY
Peroxisome proliferator-activated receptor gamma (Homo sapiens), sequence (P37231 whole entry, looked up, the tested form may be a part): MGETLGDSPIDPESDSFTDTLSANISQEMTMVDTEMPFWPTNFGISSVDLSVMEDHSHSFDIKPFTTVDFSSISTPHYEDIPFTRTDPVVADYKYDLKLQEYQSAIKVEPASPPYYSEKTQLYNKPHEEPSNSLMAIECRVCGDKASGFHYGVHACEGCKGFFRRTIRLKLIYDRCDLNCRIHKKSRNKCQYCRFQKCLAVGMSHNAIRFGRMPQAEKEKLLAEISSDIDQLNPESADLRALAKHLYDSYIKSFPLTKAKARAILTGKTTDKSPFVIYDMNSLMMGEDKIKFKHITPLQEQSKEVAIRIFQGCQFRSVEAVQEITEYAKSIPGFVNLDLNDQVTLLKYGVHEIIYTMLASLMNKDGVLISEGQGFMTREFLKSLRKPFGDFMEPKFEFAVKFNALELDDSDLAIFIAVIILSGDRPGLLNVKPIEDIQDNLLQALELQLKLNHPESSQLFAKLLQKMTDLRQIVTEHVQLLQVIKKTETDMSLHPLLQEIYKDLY
E-selectin (Homo sapiens), sequence (P16581 whole entry, looked up): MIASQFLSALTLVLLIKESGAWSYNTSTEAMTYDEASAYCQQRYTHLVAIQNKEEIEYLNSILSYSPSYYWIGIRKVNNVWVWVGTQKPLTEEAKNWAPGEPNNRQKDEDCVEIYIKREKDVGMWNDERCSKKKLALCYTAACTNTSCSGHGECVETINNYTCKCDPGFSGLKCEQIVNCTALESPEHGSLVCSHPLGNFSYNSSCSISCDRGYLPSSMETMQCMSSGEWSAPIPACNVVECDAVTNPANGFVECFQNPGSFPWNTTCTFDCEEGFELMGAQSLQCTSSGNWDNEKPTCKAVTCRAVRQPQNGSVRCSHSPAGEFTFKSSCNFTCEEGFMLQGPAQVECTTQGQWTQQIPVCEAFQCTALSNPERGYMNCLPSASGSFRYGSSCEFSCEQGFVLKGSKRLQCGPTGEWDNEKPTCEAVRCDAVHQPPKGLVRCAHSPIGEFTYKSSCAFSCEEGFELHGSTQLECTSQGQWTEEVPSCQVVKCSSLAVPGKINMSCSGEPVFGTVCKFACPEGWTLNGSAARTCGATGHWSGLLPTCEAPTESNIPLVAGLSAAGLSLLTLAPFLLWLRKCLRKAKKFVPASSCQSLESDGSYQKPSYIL
human Thyroid Receptor alpha (THRa1), THRA (gene 7067), sequence (P10827 whole entry, looked up, the tested form may be a part): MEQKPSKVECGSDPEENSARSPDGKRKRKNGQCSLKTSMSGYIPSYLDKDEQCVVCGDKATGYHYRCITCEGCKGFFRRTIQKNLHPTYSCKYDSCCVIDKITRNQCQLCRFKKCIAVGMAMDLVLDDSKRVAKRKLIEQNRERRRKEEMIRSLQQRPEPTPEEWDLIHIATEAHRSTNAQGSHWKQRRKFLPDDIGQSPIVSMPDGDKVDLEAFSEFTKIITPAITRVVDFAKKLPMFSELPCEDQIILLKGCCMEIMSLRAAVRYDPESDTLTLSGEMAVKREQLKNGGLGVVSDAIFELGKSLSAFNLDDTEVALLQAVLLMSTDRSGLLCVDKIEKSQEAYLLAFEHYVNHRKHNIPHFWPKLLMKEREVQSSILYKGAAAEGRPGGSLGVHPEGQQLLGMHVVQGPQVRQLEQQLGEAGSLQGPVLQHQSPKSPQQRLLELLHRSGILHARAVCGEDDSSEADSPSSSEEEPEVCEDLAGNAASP

The AC50 is the midpoint of the concentration-response curve, whichever way the signal moves. Take `CCCCCCC(C)(C)C(=O)O`: the AC50 is 18 µM (active) in assay [1] and 46.3 µM (active) in assay [4]. In addition, the compound was called inactive in [2], in assay [3], in assay [5], in assay [6], in [7] and in assay [8]. Also, the call in assay [9] was inactive.

Turning to `C=COC(=O)C(C)(C)CCCCCC`, the AC50 was 30.3 µM (active) in assay [10]; 30.7 µM (active) in assay [11]; 26.7 µM (active) in assay [12]; 36.5 µM (active) in assay [5]; 32.7 µM (active) in assay [14]; 34.9 µM (active) in assay [15]. Besides, the AC50 in [16] is 31.3 µM (active); in [17], 20 µM (active); in assay [18], 33.6 µM (active). Also, the compound was called inactive in [2], in assay [4], in assay [13] and in [9].

For the compound `COC1=CC(=O)C[C@@H](C)[C@]12Oc1c(Cl)c(OC)cc(OC)c1C2=O`, the outcome in assay [10], in assay [11], in assay [4], in assay [5], in assay [6] and in assay [13] was inactive. The call in assay [9], in assay [14], in assay [15], in assay [16], in assay [17] and in assay [18] was inactive. Further, the AC50 in assay [12] is 28.3 µM (active).

Regarding `O=C(Nc1cccc([N+](=O)[O-])c1)c1cc2ccccc2cc1O`, the outcome in assay [1], in assay [2], in [3], in assay [6], in assay [19] and in assay [13] was inactive. Further, in [8], the result was inactive. Also, the AC50 in assay [4] is 6.92 µM (active); in assay [9] it was 17.5 µM (active).

On to `CCCCCCCCCCCCOS(=O)(=O)O`, for which the outcome in [10], in assay [11], in assay [12], in assay [14], in assay [15] and in [16] was inactive. Moreover, the outcome in assay [17] and in [18] was inactive.

`CCO[Si](CCC1CCC2OC2C1)(OCC)OCC` (stereo unspecified): the outcome in [1], in assay [2], in assay [3], in assay [4] and in [7] was inactive.

Take `CC1COCc2cc3c(cc21)C(C)(C)C(C)C3(C)C` (stereo unspecified): the result in [1], in assay [2], in [20], in assay [6], in assay [13] and in assay [9] was inactive. The AC50 was 66.9 µM (active) in assay [4], 2.14 µM (active) in [5] and 8.91 µM (active) in assay [8].

The values above are taken from PubChem BioAssay (EPA / NIEHS).
